# According to the supplement of paper PMC9694430:
# Counter-ions that a name gives are not always drawn.
# How the values were obtained:
# Test in all cases: thermal shift delta Tm vs DMSO control; higher = stronger stabilization (binding)
# Conditions in all cases: 12.5 µM; protein concentration 2 µM
# [1] = tested on: LOC_OS04G57630-cb004
# Method in brief: (§1)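 Purified, E. coli-expressed rice kinase domain constructs were tested by differential scanning fluorimetry in 96-well plates: 19.5 μl of 2 μM kinase in 100 mM potassium phosphate pH 7.5, 150 mM NaCl, 10% glycerol, 5 × SYPRO Orange, plus compound in DMSO. Fluorescence was read from 25°C to 95°C at 0.05°C/s. Melting temperatures came from Boltzmann fits, and the shift is the triplicate mean relative to protein with DMSO alone.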
# [2] = tested on: LOC_OS05G07850-cb002
# Method in brief: as §1
# [3] = tested on: LOC_OS05G16824-cb004
# Method in brief: as §1
# [4] = tested on: LOC_OS05G28520-cb001
# Method in brief: as §1
# [5] = tested on: LOC_OS05G30820-cb001
# Method in brief: as §1
# [6] = tested on: LOC_OS05G43570-cb004
# Method in brief: as §1
# [7] = tested on: LOC_OS06G16330-cb003
# Sequence of LOC_OS06G16330-cb003 (as listed by the source): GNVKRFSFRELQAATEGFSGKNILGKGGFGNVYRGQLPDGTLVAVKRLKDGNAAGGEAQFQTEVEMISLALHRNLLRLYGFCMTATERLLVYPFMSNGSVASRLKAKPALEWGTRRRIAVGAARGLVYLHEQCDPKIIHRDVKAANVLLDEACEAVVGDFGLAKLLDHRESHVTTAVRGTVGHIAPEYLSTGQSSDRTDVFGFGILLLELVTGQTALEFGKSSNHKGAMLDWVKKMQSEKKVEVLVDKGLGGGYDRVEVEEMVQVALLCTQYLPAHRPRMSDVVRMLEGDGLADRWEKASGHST
# Method in brief: as §1
# [8] = tested on: T1, LOC_OS06G22820-cb001
# T1 sequence (whole entry): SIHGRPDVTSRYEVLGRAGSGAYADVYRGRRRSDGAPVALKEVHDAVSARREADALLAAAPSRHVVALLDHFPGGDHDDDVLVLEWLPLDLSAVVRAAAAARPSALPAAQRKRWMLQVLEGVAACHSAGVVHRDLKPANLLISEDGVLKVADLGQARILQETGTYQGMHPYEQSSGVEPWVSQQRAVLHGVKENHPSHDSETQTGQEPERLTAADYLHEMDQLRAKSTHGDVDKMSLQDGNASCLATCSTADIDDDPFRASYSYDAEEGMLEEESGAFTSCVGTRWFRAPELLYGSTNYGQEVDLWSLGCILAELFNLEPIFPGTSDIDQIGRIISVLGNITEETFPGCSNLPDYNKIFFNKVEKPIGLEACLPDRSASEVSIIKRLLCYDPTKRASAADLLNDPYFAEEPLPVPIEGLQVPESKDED
# Method in brief: as §1
# [9] = tested on: LOC_OS07G06570-cb004
# Method in brief: as §1
# [10] = tested on: LOC_OS07G07230-cb001
# Method in brief: as §1
SMILES,thermal shift delta Tm [1],thermal shift delta Tm [2],thermal shift delta Tm [3],thermal shift delta Tm [4],thermal shift delta Tm [5],thermal shift delta Tm [6],thermal shift delta Tm [7],thermal shift delta Tm [8],thermal shift delta Tm [9],thermal shift delta Tm [10]
OC1CCC(Oc2cccc3cnc(Nc4ccc5nc[nH]c5c4)nc23)CC1 (stereo not given),4.38 °C,13.5 °C,18.9 °C,0.67 °C,2.88 °C,1.07 °C,12.4 °C,0.29 °C,1.85 °C,0.34 °C
C=CC(=O)Nc1cccc(Nc2nc(Nc3ccc(Oc4ccnc(C(=O)NC)c4)cc3)ncc2F)c1,1.31 °C,11 °C,6.27 °C,0.89 °C,0.57 °C,0.22 °C,6.48 °C,0.38 °C,0.89 °C,1.49 °C
O=c1ccc2ccc(O)c(O)c2o1 [Daphnetin],0.17 °C,0.01 °C,-3.57 °C,0.77 °C,0.79 °C,0.83 °C,0.25 °C,0.83 °C,1.31 °C,-0.12 °C
COc1ccc(-c2cc3c(C)nc(N)nc3n([C@H]3CC[C@H](OCCO)CC3)c2=O)cn1,0.78 °C,0.06 °C,-1.05 °C,0.57 °C,0.75 °C,0.65 °C,-0.03 °C,0.69 °C,1.04 °C,0.01 °C
Cc1ccccc1CN1C2=NCCN2C(=O)C2=C1CCN(Cc1ccccc1)C2 [TIC10 Analogue],-0.16 °C,-0.89 °C,-2.52 °C,0.56 °C,0.36 °C,0.33 °C,-0.41 °C,0.74 °C,1.19 °C,0.09 °C
Cn1cc(-c2ccc3c(c2)CCN3C(=O)Cc2cccc(C(F)(F)F)c2)c2c(N)ncnc21,1.69 °C,6.67 °C,1.91 °C,0.55 °C,0.78 °C,0.46 °C,2.76 °C,0.97 °C,0.97 °C,4.19 °C
COc1ccc2c(c1)[C@]1(C[C@H]1c1ccc3c(/C=C/c4ccc(CN5C[C@@H](C)O[C@@H](C)C5)cc4)n[nH]c3c1)C(=O)N2,7.27 °C,12.3 °C,9.09 °C,0.02 °C,-0.63 °C,0.5 °C,11.6 °C,0.46 °C,0.63 °C,-0.28 °C
O=c1c(O)c(-c2ccc(O)c(O)c2)oc2cc(O)cc(O)c12 [Quercetin],0.22 °C,10.2 °C,3.82 °C,0.95 °C,0.67 °C,1.19 °C,5.31 °C,1.15 °C,-0.26 °C,-0.07 °C
COc1ccc(C(=O)Nc2sc3c(c2C(N)=O)CCCC3)cc1OC,0.24 °C,5.8 °C,-1.08 °C,0.65 °C,0.5 °C,0.59 °C,5.12 °C,0.46 °C,1.73 °C,0.5 °C
CC(C)(C)NS(=O)(=O)c1cncc(-c2cc(F)c3nc(N)nn3c2)c1,0.3 °C,1.74 °C,0.61 °C,0.78 °C,0.53 °C,0.59 °C,0.88 °C,0.87 °C,1.73 °C,0.06 °C
CCS(=O)(=O)Nc1ccc2c(c1)/C(=C(/Nc1ccc(CN3CCCCC3)cc1)c1ccccc1)C(=O)N2 [Hesperadin],7.62 °C,11.8 °C,16.8 °C,-0.02 °C,2.48 °C,0.56 °C,13.1 °C,0.6 °C,0.84 °C,-0.17 °C
CO[C@@H](C)Cn1c(=O)n(C)c2cnc3ccc(-c4cncc(C(C)(C)O)c4)cc3c21,0.18 °C,4.35 °C,-0.98 °C,0.31 °C,0.49 °C,0.43 °C,0.71 °C,0.7 °C,0.91 °C,0.7 °C
C[C@H](Nc1ncnc2[nH]cnc12)c1cc2ccc(F)cc2nc1-c1ccccn1,0.18 °C,0.48 °C,0.99 °C,0.62 °C,0.48 °C,0.58 °C,0.43 °C,0.53 °C,0.76 °C,0.2 °C
C[C@@H](Oc1ccc2[nH]nc(/C=C/c3cnn(CCO)c3)c2c1)c1c(Cl)cncc1Cl,8.94 °C,16 °C,12.1 °C,1.22 °C,6.07 °C,0.92 °C,15.1 °C,-0.35 °C,0.87 °C,0.66 °C
CN1CCN(CCOc2cc(OC3CCOCC3)c3c(Nc4c(Cl)ccc5c4OCO5)ncnc3c2)CC1 [Saracatinib (AZD0530)],0.78 °C,7.68 °C,3.59 °C,0.24 °C,0.41 °C,0.7 °C,7.52 °C,0.89 °C,1.29 °C,0.13 °C
COc1nccc(-c2c(-c3ccc(F)cc3)ncn2C2CCC(O)CC2)n1 (stereo not given),0.18 °C,-0.01 °C,1.52 °C,0.58 °C,0.26 °C,0.65 °C,0.57 °C,0.43 °C,0.69 °C,-0.08 °C
Oc1ccc(Nc2nc(-c3ccc(Cl)cc3)cs2)cc1,0.01 °C,3.59 °C,-0.03 °C,0.45 °C,1.05 °C,-0.07 °C,0.92 °C,0.79 °C,-0.41 °C,0.38 °C
Nc1ncccc1-c1nc2ccc(-c3ccccc3)nc2n1-c1ccc(C2(N)CCC2)cc1 [Miransertib (ARQ 092) HCl],-0.29 °C,1.08 °C,-5.68 °C,-0.2 °C,0.04 °C,0.09 °C,-0.91 °C,0.24 °C,1.32 °C,0.36 °C
